Source: ChEMBL document CHEMBL4513216, “Probing the Open Global Health Chemical Diversity Library for Multistage-Active Starting Points for Next-Generation Antimalarials” (ACS Infect Dis, 2020)
The campaign covered roughly 69,000 compounds. About 8,600 (12%) showed an effect of 50% or more. The sample as a whole holds a higher share of strong results than the screen did.

Test system: Plasmodium berghei
Test: Screen against P. berghei liver stage (PbLuc), transformed with Luciferase, at 10uM
Type: functional, HepG2
Conditions: tested at 10 uM

Row | SMILES | INHIBITION [%]
1 | Cc1cc2n(n1)CC(CNCc1ccc(N3CCOCC3)nc1)CN2 (centres undefined) | -2.143
2 | COc1ccccc1C(=O)NCCC(=O)Nc1c(C)nn(C)c1C | 51.8
3 | O=C(c1cnoc1)N1CCC[C@]2(C[C@@H](Oc3ccccn3)CO2)C1 | -27.9
4 | CCCC(=O)NCC1CCCN(Cc2cc(C)c(C)o2)C1 (centres undefined) | 54.4
5 | CCc1ncc(CNCc2cccnc2N(C)C)cn1 | -0.29
6 | CCCN1CCC(c2cc(CCOc3ccc(C(F)(F)F)cc3)[nH]n2)C1 (centres undefined) | 58
7 | COCCN(CCOC)c1nc2c(s1)c(C)nn2C | 65.6
8 | CCN1CCOCC12CCN(C(=O)Cc1cccs1)CC2 | 23.3
9 | Cc1cc(CC(C)NC(=O)Cc2cc(F)ccc2C)[nH]n1 (centres undefined) | 73
10 | NS(=O)(=O)CCN(CCc1cccc(F)c1)C1CCCC1 | 36.3
11 | N#Cc1cc2c(nc1SCc1cc(O)nc(O)n1)CCCC2 | 32.3
12 | O=C(Nc1ccc(I)cc1C(=O)NCCN1CCOCC1)c1cccs1 | 25.4
13 | Cc1csc(NC(=O)C2(C)CN(C)CCO2)n1 (centres undefined) | 12.235
14 | O=C(NCc1ccc(F)cc1)NCC1(N2CCOCC2)CCSC1 (centres undefined) | 40.5
15 | COC(=O)Nc1ccc(CNc2cncc(-n3cccn3)n2)cc1 | 3.73
16 | Nc1nccnc1C1CN(C(=O)c2ccnnc2)CCO1 (centres undefined) | 26.8
17 | COc1ccc(C(=O)N2CCC(Oc3ccccc3)(C(=O)O)CC2)o1 | 50.1
18 | Cc1cc(Cl)ccc1-n1ncc(C(=O)NCC2COC(C)(C)O2)c1N (centres undefined) | -15.2
19 | O=C1CN(C(=O)C2CN(c3ccc(F)cc3)CCO2)CCN1 (centres undefined) | -19.925
20 | CNC(=O)C1CN(C(=O)Cc2ccc(OC)cc2)Cc2cn(C)nc21 (centres undefined) | -6.51
21 | CC(C)CNC(=O)Cn1ccc2ccccc21 | 25.7
22 | CC(C)Oc1cccc2c1c(NC(=O)CN(C)C)nn2CC(F)(F)F | 7.77

Row | SMILES | INHIBITION [%]
23 | CC(NC(=O)N(C)C1CC1)c1ccc(Oc2cccnc2)c(F)c1 (centres undefined) | 37.4
24 | COc1ccc(C)cc1CN(C)CC(N)=O | -33.4
25 | Cc1ccc(C(=O)NCCC2CN(C3CCCC3)CCO2)c(C)c1 (centres undefined) | 66.8
26 | Cn1c(C2CC2)nc2c1CCN(Cc1nc3ccccc3s1)C2 | 43.5
27 | N#Cc1ccc(CCC(=O)N2CCCC(n3cncn3)C2)cc1 (centres undefined) | 19.2
28 | Cc1ccc(F)cc1S(=O)(=O)NCc1[nH]ncc1Br | 1.62
29 | Cc1noc(C(C)N2CCN(Cc3nnc(C4CC4)o3)CC2)n1 (centres undefined) | -19.6
30 | Cc1cc(O)ncc1NS(=O)(=O)c1cccc(F)c1F | 69.9
31 | O=C(NCc1nccn1CCc1ccccc1)NCC1CCC1 | 44.5
32 | O=C(Cn1ccc2ccc(Br)cc21)NC[C@@H]1CCCN2CCCC[C@H]12 | 37.1
33 | Cc1n[nH]c(C)c1C1CCCN1C(=O)NC(C)(C)C (centres undefined) | 31.1
34 | Cc1ccc(NC2CCN(C(=O)c3n[nH]c4ccccc34)CC2)nn1 | 11
35 | CCc1noc(CN(CC)Cc2cc3ccc(C)cc3[nH]c2=O)n1 | 9.56
36 | CN(Cc1cc(C2CC2)[nH]n1)C(=O)c1ccccc1C1CCNC1 (centres undefined) | 51.3
37 | CC(C)c1nc(C2CCCN2Cc2ccncc2Cl)no1 (centres undefined) | 53.9
38 | Cc1nc2ccccn2c1CN1C[C@@H](CN2CCOCC2)[C@@H](CO)C1 | 12.8
39 | Cn1cnnc1C1CCCN1C(=O)Nc1cccc(OC(F)F)c1 (centres undefined) | 30.7
40 | O=C1CC2(CCCCN2C(=O)c2ccoc2)CN1Cc1ccccc1 (centres undefined) | 24.8
41 | O=C1CCC(c2ccc(Cl)cc2)=NN1CN1CCSCC1 | 6.34
42 | Cc1nccn1C1CCCN(C(=O)COCC2CC2)C1 (centres undefined) | 22.9
43 | Cc1nc(-c2ccc(C(=O)O)cc2)cc(C2CCCN(C(C)C)C2)n1 (centres undefined) | 41.2
44 | O=C(c1coc(COc2cccc3cnccc23)n1)N1CCCCCC1 | 84.1

Row | SMILES | INHIBITION [%]
45 | O=C(NC1CCCN(c2ccccc2Cl)C1)c1c[nH]nn1 (centres undefined) | 21.1
46 | N#Cc1ccc(CNC(=O)NCCNC(=O)C2CCCC2)c(F)c1 | 52.8
47 | CC(C)OC(=O)NCc1ccc(NCc2cnn(C(C)(C)C)c2)cc1 | 18.9
48 | CC(=O)N1CCC2(CCN(Cc3ccccn3)C2=O)C1 (centres undefined) | -20.1
49 | Cc1nnc(SCC(=O)c2cc3c(cc2Cl)NC(=O)C3)s1 | 48.7
50 | C[C@@H]1CN(C(=O)c2ccccc2F)C[C@]12CCN(CCN(C)C)C2=O | 11.2
51 | COc1cccc([C@@]2(O)CC[C@@H]3CN(C(=O)c4cn(C)nc4C)C[C@@H]32)c1 | -1.95
52 | Cc1ccc(-c2nc(CN3CCn4c(nnc4C4CC4)C3)no2)cc1 | 24.7
53 | O=C(NC[C@@H]1CCCO1)c1ccc(S(=O)(=O)N[C@@H]2CCNC2)cc1 | 2.55
54 | Cn1nnc2c1CCN(Cc1ccccn1)C2COCc1ccccc1 (centres undefined) | 21.3
55 | N#Cc1cccc(OCCN2CCCC2C(=O)NC2CC2)c1 (centres undefined) | -3.21
56 | Cc1ncc(CN(C)C2CCCN(c3cccnn3)C2)s1 (centres undefined) | 58.3
57 | Cc1noc(C)c1C(=O)N1CCCC1c1c(C)nn(C)c1C (centres undefined) | -50.5
58 | CCN1CCN(C(=O)c2cc(NC(=O)c3ccccc3)n(C)n2)CC1 | 75.7
59 | CN(C)C(=O)c1cn[nH]c1C1CCCN1Cc1c[nH]cn1 (centres undefined) | 18.4
60 | CCc1nc(CNCC2CCCN2c2cccnn2)cs1 (centres undefined) | 5.8
61 | c1ccc(-n2cc(CNCC3CCCN3c3cccnn3)cn2)cc1 (centres undefined) | 41.5
62 | COc1ccccc1CC(=O)NS(=O)(=O)c1ccc(C#N)cc1 | 15.6
63 | CC(C)CNc1c(NCc2ccco2)c(=O)c1=O | -4.28
64 | O=S1(=O)[C@@H](c2ccccc2)[C@H](CO)CN1C1CC1 | -1.99
65 | COc1ncccc1C(=O)N1CC[C@H]2C[C@@H](c3ccncn3)O[C@@H]2C1 | -42.8
66 | CC1(C)Cc2ccccc2-c2nc(NCCCO)[nH]c(=O)c21 | 45.8

Row | SMILES | INHIBITION [%]
67 | O=C(c1ccsc1)N1C[C@@H]2OCCN(CCN3CCCC3)[C@@H]2C1 | 82.3
68 | c1ccc(-c2nnc3n2CCN(c2nc(C4CC4)ns2)C3)cc1 | -57.3
69 | CC(=O)N1CCOC(Cc2cccc(C(F)(F)F)c2)C1 (centres undefined) | 7.1
70 | Cc1nn(-c2ccccc2)cc1C(=O)N1CCCN2CCCC2C1 (centres undefined) | 51.3
71 | Cc1cc(CN(C)CCC(O)c2ccccc2)no1 (centres undefined) | 30.3
72 | Cc1ccc(NC(=O)NCCn2cnc(C)c(C)c2=O)cc1F | -16.4
73 | COCCCOc1ccc(C(=O)N(C)CCC(C)C)cn1 | 39.7
74 | COc1cc(F)ccc1NC(=O)NCCNC(=O)OC(C)(C)C | 19.1
75 | CS(=O)(=O)NCc1nnc2n1CCN(Cc1nccs1)C2 | 18.3
76 | CN(C(=O)C(c1c(F)cccc1Cl)N(C)C)c1nccs1 (centres undefined) | 66.5
77 | COc1ccc(OCc2nc(C(=O)N3CC(O)C3)co2)cc1 | 33.5
78 | Cc1ccccc1CC(=O)N(C)C1CCN(c2ccccn2)CC1 | 42.9
79 | COCCNC(=O)C1CN(Cc2ccsc2)Cc2ccnn2C1 (centres undefined) | 5.36
80 | O=C(c1ccoc1)N1CCC(NCc2ccccc2Cl)CC1 | 7.81
81 | Cc1nn(C)c(N2CCOCC2)c1CNCc1ccoc1C | -29.8
82 | CCNC(=O)[C@@H]1C[C@H](N)CN1C(=O)CCc1ccccc1Cl | -6.83
83 | Cc1ncc(C)c(N2Cc3cnn(Cc4ccc(F)cc4)c3C2)n1 | 32.5
84 | C[S+]([O-])c1cccc(NC(=O)N[C@H](CCO)c2ccccc2)c1 (some centres undefined) | 11.5
85 | CN(C(=O)c1ccccn1)c1nc2c(s1)CCc1c-2cnn1C | 74.5
86 | CN1CCC(N2CCCC(C(=O)N3Cc4ccccc4C3)C2)CC1 (centres undefined) | 10.6
87 | Cc1ncc(CN2CCC(O)(c3ccccc3F)CC2)cn1 | -4.675
88 | NC(=O)c1cc(C2CCCN(CCc3ccccn3)C2)n[nH]1 (centres undefined) | 28.7

Row | SMILES | INHIBITION [%]
89 | Cc1ccc(Nc2nccc(C3CCN(C(=O)CN)C3)n2)nc1 (centres undefined) | 58.1
90 | O=C(c1cccc(NCCOc2ccc(F)cc2)c1)N1CCOCC1 | 10.6
91 | COCCn1ccc2cc(C(=O)NC3CCOC(C)(C)C3)ccc21 (centres undefined) | -16.5
92 | CO[C@H]1CN(Cc2ccc(F)cc2)CC[C@@]12CCCO2 | 25.6
93 | COc1c(C)cnc(CN2CCCC(Cn3nc(C)nc3C)C2)c1C (centres undefined) | -1.14
94 | CC(c1ccccn1)N(C)Cc1ccc(-n2cncn2)cc1 (centres undefined) | 28.5
95 | O=C1CO[C@@H]2CN(Cc3cccs3)C[C@H]2N1Cc1ccncc1 | 14.2
96 | CCOCc1cnc2n1CCN(Cc1cccs1)C2C (centres undefined) | -10.5
97 | CC(CS(C)(=O)=O)N(C(=O)Nc1cc(F)ccc1Cl)C1CC1 (centres undefined) | 3.63
98 | CCC(NC(=O)c1cc(CC(C)C)nn1C)c1cccc(C)n1 (centres undefined) | 86.7
99 | CCN(Cc1ccncc1)C1CCCN(Cc2ccc(F)cc2OC)C1 (centres undefined) | 25.5
100 | COc1cccc(CN2CC(O)CN(C(=O)C3CC3)CC2=O)c1OC (centres undefined) | -1.23
101 | COCC(=O)N1CCC2(CC1)COC(COCc1ccccn1)C2 (centres undefined) | 33
102 | CC(CNC(=O)CCn1cncn1)N1CCc2ccccc21 (centres undefined) | -7.7
103 | c1csc(-c2noc(C3CCCOC3)n2)c1 (centres undefined) | -31
104 | OC1CCN(Cc2cc3c(cc2Br)OCCO3)CC1 | 28.3
105 | O=C1Nc2ccccc2CC12CCCN2Cc1ccc(F)cc1 (centres undefined) | -38.7
106 | c1cnc(N2CCC3(CCN(CC4CC4)CC3)CC2)nc1 | -5.69
107 | Cc1ccc(CN2C[C@H](NC(=O)c3nccn3C)[C@H]3OCCC[C@H]32)o1 | 75.6
108 | CC(C)(C)Cc1noc2ncc(C(=O)N3CCSCC3)cc12 | 37.7
109 | CCn1cc(NC(=O)NCCc2ccc3c(c2)OCO3)cn1 | -23.9
